Assay results: PubChem BioAssay (NCATS)
Several values for one entry are separate records, joined by “and”; a condition that tells them apart may be missing. Equal values may be shown once. Results filed as inconclusive are left out. Activity calls are given as the source filed them. Calls follow the shape of the dose curve; as a rule, active = well fitted cell-killing curve with a large enough effect; inconclusive = small, poorly fitted or top-dose-only effect, or effect the other way; inactive = flat fitted curve, though single readings scatter.

Legend:
Assay in all cases: Primary qHTS to identify gynecologic anti-cancer compounds using libraries of approved drugs and bioactive compounds (AID 1345084); also: nearly all actives have a fitted effect of over 55% in size
[1] = tested on: CAOV3; settings: Gynecologic cancer cell panel viability, ATPlite luminescence, 48 h; series mostly up to 57.5 µM
Method in brief: (§1)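 Cell viability after 48 h drug treatment, ATPlite luminescence readout; five doses.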

[2] = tested on: CASKI; settings: Gynecologic cancer cell panel viability, ATPlite luminescence, 48 h; series mostly up to 57.5 µM
Method in brief: as §1

[3] = tested on: Es-2; settings: Gynecologic cancer cell panel viability, ATPlite luminescence, 48 h; series mostly up to 57.5 µM
Method in brief: as §1

[4] = tested on: HeLa; settings: Gynecologic cancer cell panel viability, ATPlite luminescence, 48 h; series mostly up to 57.5 µM
Method in brief: as §1

[5] = tested on: Hek293T; settings: Gynecologic cancer cell panel viability, ATPlite luminescence, 48 h, control line for the selectivity index; series mostly up to 57.5 µM
Method in brief: as §1

[6] = tested on: JEG-3; settings: Gynecologic cancer cell panel viability, ATPlite luminescence, 48 h; series mostly up to 57.5 µM
Method in brief: as §1

[7] = tested on: OV90; settings: Gynecologic cancer cell panel viability, ATPlite luminescence, 48 h; series mostly up to 57.5 µM
Method in brief: as §1

[8] = tested on: PA-1; settings: Gynecologic cancer cell panel viability, ATPlite luminescence, 48 h; series mostly up to 57.5 µM
Method in brief: as §1

[9] = tested on: SKOV3; settings: Gynecologic cancer cell panel viability, ATPlite luminescence, 48 h; series mostly up to 57.5 µM
Method in brief: as §1

[10] = tested on: Tov-21-G; settings: Gynecologic cancer cell panel viability, ATPlite luminescence, 48 h; series mostly up to 57.5 µM
Method in brief: as §1

Measured: Potency
Potency is read from the fitted curve at half-maximal effect.

Cc1c(OCC(F)(F)F)ccnc1CS(=O)c1nc2ccccc2[nH]1 (centres undefined)
inactive: all assays above

CC1(C)NC(=O)N(c2ccc([N+](=O)[O-])c(C(F)(F)F)c2)C1=O
inactive: all assays above

Clc1ccc(C(Cn2ccnc2)OCc2c(Cl)cccc2Cl)c(Cl)c1 (centres undefined)
inactive: all assays above

COc1cc(OC)c(C(=O)CCCN2CCCC2)c(OC)c1
inactive: all assays above

CN(C)c1ccc(O)c2c1C[C@H]1C[C@H]3[C@H](N(C)C)C(=O)C(C(N)=O)=C(O)[C@@]3(O)C(=O)C1=C2O
inactive: all assays above

CN(c1nccc(=O)[nH]1)C1CCN(c2nc3ccccc3n2Cc2ccc(F)cc2)CC1
inactive: all assays above

Clc1ccc(C(Cn2ccnc2)OCc2ccsc2Cl)c(Cl)c1 (centres undefined)
inactive: all assays above

Nc1cccc2c1CN(C1CCC(=O)NC1=O)C2=O (centres undefined)
inactive: all assays above

c1cnc2cc3c(cc2n1)C1CNCC3C1
inactive: all assays above

S=c1nc[nH]c2nc[nH]c12
active: [2] 2.51 µM | [3] 5.62 µM | [4] 5.62 µM | [5] 15.8 µM | [6] 3.55 µM | [7] 7.08 µM | [8] 3.16 µM | [10] 3.16 µM
inactive: [1] | [9]

CCOC(=O)c1c(C)n(C)c2ccc(O)cc12
inactive: all assays above

COC(=O)N[C@H](C(=O)N[C@@H](Cc1ccccc1)[C@@H](O)CN(Cc1ccc(-c2ccccn2)cc1)NC(=O)[C@@H](NC(=O)OC)C(C)(C)C)C(C)(C)C
inactive: all assays above

O=C(NC(Cc1cc(=O)[nH]c2ccccc12)C(=O)O)c1ccc(Cl)cc1 (centres undefined)
inactive: all assays above

C=CCc1cc(OC)c(O)c(C(=O)NCCO)c1
inactive: all assays above

O=C(O)c1cn(-c2ccc(F)cc2)c2cc(N3CCNCC3)c(F)cc2c1=O
inactive: all assays above

COc1ccc2cc([C@H](C)C(=O)O)ccc2c1
inactive: all assays above

O=C(O)c1cccc(-c2noc(-c3ccccc3F)n2)c1
active: [1] 10 µM and 11.2 µM | [2] 11.2 µM and 14.1 µM | [3] 3.16 µM and 6.31 µM | [4] 7.08 µM and 10 µM | [5] 4.47 µM and 7.08 µM | [6] 7.94 µM and 11.2 µM | [7] 12.6 µM | [8] 3.55 µM and 7.94 µM | [9] 10 µM and 12.6 µM | [10] 5.01 µM and 8.91 µM

Cc1cc2c(s1)Nc1ccccc1N=C2N1CCN(C)CC1
inactive: all assays above

COc1c(O)cc2c(c1O)[C@@H]1O[C@H](CO)[C@@H](O)[C@H](O)[C@H]1OC2=O
inactive: all assays above

CC(C)[C@H](N)C(=O)OCCOCn1cnc2c(=O)[nH]c(N)nc21
inactive: all assays above

Cc1ccc(C)c(OCCCC(C)(C)C(=O)O)c1
inactive: all assays above

C=C(c1ccc(C(=O)O)cc1)c1cc2c(cc1C)C(C)(C)CCC2(C)C
inactive: all assays above

O=C(NCCO[N+](=O)[O-])c1cccnc1
inactive: all assays above

NC(=O)Cc1cccc(C(=O)c2ccccc2)c1N
inactive: all assays above

Cc1ccc(S(=O)(=O)NC(=O)NN2CC3CCCC3C2)cc1 (centres undefined)
inactive: all assays above

CC(C)c1ccc2oc3nc(N)c(C(=O)O)cc3c(=O)c2c1
active: [1] 6.31 µM | [2] 4.47 µM | [3] 7.08 µM | [4] 7.94 µM | [5] 7.08 µM | [6] 7.94 µM | [7] 6.31 µM | [8] 5.62 µM | [9] 7.08 µM | [10] 5.01 µM

CC(=O)NC[C@H]1CN(c2ccc(N3CCOCC3)c(F)c2)C(=O)O1
not listed: [10]
inactive: all other assays above

Nc1cc(C(Cl)=C(Cl)Cl)c(S(N)(=O)=O)cc1S(N)(=O)=O
inactive: all assays above

N[C@@H](Cc1cc(I)c(Oc2cc(I)c(O)c(I)c2)c(I)c1)C(=O)O
inactive: all assays above

CC1=C(C)C(=O)C(C(CCCCCC(=O)O)c2ccccc2)=C(C)C1=O (centres undefined)
inactive: all assays above

COCCCOc1ccnc(CS(=O)c2nc3ccccc3[nH]2)c1C (centres undefined)
inactive: all assays above
